Laboratory results taken from PubChem BioAssay (Tox21).
Where “and” joins values, the source holds several entries; their conditions need not be identical. Equal values may be shown once. Results filed as inconclusive are left out. Where a call stands in place of a potency, no number is given. Values without a mark were called inactive. Calls of active or inactive are those of the source. Calls come from the whole dose curve.

Test: p53 small molecule agonists, cell-based qHTS assay: qHTS cell viability counter screen (AID 1963581); note: nearly all actives have a fitted effect of over 45% in size
Method in brief: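 Cytotoxicity read-out: ATP-based luminescence (CellTiter-Glo, 30 min RT) measured in the same wells as the p53 reporter assay, HCT-116 p53RE-bla cells, 16 h compound exposure at 37 C.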
Potency is the fitted concentration of half-maximal effect.

SMILES | Potency | activity change, negative = cytotoxicity
C=CCCCCCCCCO | inactive | 
C=CCCCCCCCC | inactive | 
O=Cc1ccc(F)cc1 | inactive | 
CN(C)c1ccc2nc3ccc(=[N+](C)C)cc-3sc2c1 | inactive | 
CC(C[N+](C)(C)C)OC(N)=O (configuration not stated) | inactive | 
CC1=CC[C@@H](C(C)(C)O)CC1 | inactive | 
CCCCCCCCSCCO | inactive | 
COC(=O)CCCCC(=O)O | inactive | 
Cc1cccc(N)n1 | inactive | 
O=c1[nH]c2ccccc2c(=O)n1CCCl | inactive | 
C[C@@H]1CCC[C@H](C)N1 | inactive | 
CNC1(C)C2CCC(C2)C1(C)C (configuration not stated) | inactive | 
Cc1ncc(CSSCc2cnc(C)c(O)c2CO)c(CO)c1O | inactive | 
CC(=O)Nc1ncc([N+](=O)[O-])s1 | inactive | 
C=C(C)C(=O)OC(C)C | inactive | 
O=C(CCNNC(=O)c1ccncc1)NCc1ccccc1 | inactive | 
CC(=C(CCOC(=O)C(C)C)SSC(CCOC(=O)C(C)C)=C(C)N(C=O)Cc1cnc(C)nc1N)N(C=O)Cc1cnc(C)nc1N | inactive | 
CCO[Si](CCCN=C=O)(OCC)OCC | inactive | 
OCC#CCO | inactive | 
C/C=C/CO | inactive | 
N=C(N)c1ccccc1 | inactive | 
COC(=O)CC(C(C)=O)C(=O)OC (configuration not stated) | inactive | 
C=CC(C)CCC=C(C)C (configuration not stated) | inactive | 
c1ccc(CCc2ccccc2)cc1 | inactive | 

SMILES | Potency | activity change, negative = cytotoxicity
N[C@@H](CCC(=O)Nc1ccc([N+](=O)[O-])cc1)C(=O)O | inactive | 
CC1=C(CC(=O)O)c2cc(F)ccc2/C1=C\c1ccc(S(C)=O)cc1 (configuration not stated) | inactive | 
O=C1c2cccc(O)c2C(=O)c2c(O)cccc21 | inactive | 
Cc1cc(C)c(C)c(O)c1 | inactive | 
CCCCCCCCCCCCCCCCCCOCC(O)CO (configuration not stated) | inactive | 
CC(C)CCCC(C)CCO (configuration not stated) | inactive | 
Cc1cn([C@H]2C[C@H](F)[C@@H](CO)O2)c(=O)[nH]c1=O | inactive | 
Cc1cc(C)cc(N)c1 | inactive | 
ClC(c1ccccc1)(c1ccccc1)c1ccccc1 | inactive | 
Cc1cc(C)cc(OCC2CNC(=O)O2)c1 (configuration not stated) | inactive | 
Cc1cc(O)c(Cl)cc1C | inactive | 
CCOC(=O)c1c(C)n(C)c2ccc(O)cc12 | inactive | 
O=C(C(=O)c1ccco1)c1ccco1 | inactive | 
CC(C)=O | inactive | 
CO[C@@]1(NC(=O)C(C(=O)O)c2ccc(O)cc2)C(=O)N2C(C(=O)O)=C(CSc3nnnn3C)CO[C@@H]21 (some centres not stated) | inactive | 
CN(C(=O)c1c(O)c2ccccc2n(C)c1=O)c1ccccc1 | inactive | 
CN(C)c1ccc(C(=C2C=CC(=[N+](C)C)C=C2)c2ccc(N(C)C)cc2)cc1 | 18.1 µM (active) and 40.8 µM (active) and 17.8 µM (active) | 
CCOC(=O)NCCC[Si](OCC)(OCC)OCC | inactive | 
CCN(CC)S(=O)(=O)c1ccc(C(=O)O)cc1 | inactive | 
CCC(=O)Nc1cccc(N)c1 | inactive | 
CCOC(=O)CCC(C)=O | inactive | 
CC(O)CCCCn1c(=O)c2c(ncn2C)n(C)c1=O (configuration not stated) | inactive | 
CC(C)C(=O)OC(=O)C(C)C | inactive | 
C=CC(=O)OCCCCCCCC | inactive | 

SMILES | Potency | activity change, negative = cytotoxicity
C[C@@H]1CCC[C@H](C)N1CCCC(O)(c1ccccc1)c1ccccn1 (some centres not stated) | inactive | 
ClCCCl | inactive | 
C[n+]1ccn(Cc2ccccc2)c1 | inactive | 
CC(C)(C)S | inactive | 
CCc1ccc(Br)cc1 | inactive | 
O=C(O)c1cccc(C[C@@H]2COc3ccc(OCc4nc5cc(F)ccc5s4)cc3[C@@H]2O)c1 | inactive | 
COC(=O)c1sccc1S(N)(=O)=O | inactive | 
CC(=O)N[C@H]1[C@H]([C@H](O)[C@H](O)CO)OC(C(=O)O)=C[C@@H]1N=C(N)N | inactive | 
CCCOC(C(=O)OC1CCN(C)CC1)(c1ccccc1)c1ccccc1 | inactive | 
CCCCCCCC/C=C\CCCCCCCC(=O)OCCCC |  | 6.46% [at 13.5 µM]
OCc1ccccc1O | inactive | 
CC/C=C\CC1=C(C)CCC1=O | inactive | 
O=[N+]([O-])c1ccc(Oc2ccc([N+](=O)[O-])cc2)cc1 | inactive | 
CC(=O)CC(=O)Nc1ccc2[nH]c(=O)[nH]c2c1 | inactive | 
C(/C=C/C=C/Nc1ccccc1)=Nc1ccccc1 | inactive | 
CCCCNc1ccccc1 | inactive | 
COCC(C)OC(C)=O (configuration not stated) | inactive | 
C=CCCCCCCCCCCC |  | 18.8% [at 5.99 µM]
OCC(CO)N[C@H]1C[C@](O)(CO)[C@@H](O)[C@H](O)[C@H]1O | inactive | 
Cc1cc(C)c(C(=O)O)c(C)c1 | inactive | 
CC(O)C(CO)C(C)O (configuration not stated) | inactive | 
CC#N | inactive | 
CC1(C)[C@H]2CC[C@](C)(C2)[C@H]1O | inactive | 
CC1=C(C=O)C(C)(C)CC=C1 | inactive | 
